Source: the OligoGym collection

Target: NTRK3
Test: pooled miR-30 sensor sort-seq; sequence = guide strand
Details: shRNA
Also: reference of the scale not given here.

In order of rising sensor-assay potency score (higher = more potent):
1. TTGTGGGTCACAGTGATAGGAG  -0.852
2. TTGACAGGTTTATATAACGCAA  -0.787
3. TCTCTGTAGTGAACTTCCGGTA  -0.729
4. TAGACATCTCTGGACATGCCGA  -0.718
5. TAGAGCTCCATGTCCACGGCGT  0.00985
6. TTGATCTCAGTCTTGCTGCAGA  0.132
7. TTAATGTGCTGCACATACGTGT  0.37
8. TTCACTAGCAGATTCGCTCCAA  0.574
9. TAGAACTTGACAATGTGCTCAT  0.762
10. TTCATTCCAAATTTGGACCGTC  0.838

Target: NUDT12
Test: as above
Details: shRNA

In order of rising sensor-assay potency score (higher = more potent):
1. TTTCTCTAGAATCTTACTGATT  -0.991
2. TATTATTACATTCATTTCCAGT  -0.883
3. TAGTAAATTAGCTATATGCTTA  -0.516
4. TATATTGACAACTTAAAGGTAA  -0.0673
5. TTTTGCTTTCTCTAGAATCTTA  0.0347
6. TTAATTTCTGTAGACACTGCTA  0.0613
7. TTAAATATGTAAATCTGCCTGG  0.199
8. TTTAACATTATGAAAACCTGGA  0.224
9. TATATCTGTGTAGTTCAGCTGA  0.275
10. TAATAGTATGCTTTTCTCCTTC  0.381
11. TTAACTTGGCAATATCTCCTTC  0.732

Target: NUDT17
Test: as above
Details: shRNA

In order of rising sensor-assay potency score (higher = more potent):
1. TCTCTGTCCCATCCTCTGCGGC  -1.35
2. TTCTCGAAGCCCTCCGTCCAGC  -1.17
3. TGTTCCATTCTTCCTTTGCTGG  -1.04
4. TTCCACTGCAAGGACAGAGGGT  -0.741
5. TTGTCCTCTGCCATGGTTGGGA  -0.492
6. TTTGGGTTTGGTTGGATCCGGG  -0.403
7. AGCAAGACAGTCTTGTCGCTGG  -0.353
8. TAAGCTGCACTTTTACACGGTG  -0.247
9. TTGAGGGCAAACTTGGTTCCAG  -0.0646
10. TAGCAAGACAGTCTTGTCGCTG  -0.0193
11. TTAGCAAGACAGTCTTGTCGCT  0.135
12. ATACAGAACAATGTGATGGTAT  0.6

Target: NUDT18
Test: as above
Details: shRNA

In order of falling sensor-assay potency score (higher = more potent):
1. TTACTCAGCAACGTGCTCCTCC  0.514
2. TTGATCTCCACCACCAAGTGGT  0.0788
3. ACTAACACCCACACTGTCTGGG  -0.0585
4. ATCACTGTGATCTCGGCCCAGG  -0.975
5. TGTCTCGGGCTCACAGTGCAGC  -1.13
6. TAGCTCTTGGGGCAGAATGAGA  -1.69
7. TCCTCCATCACCTTCCACCAAG  -1.79
